# According to publication PMC7862700, “An all-to-all approach to the identification of sequence-specific readers for epigenetic DNA modifications on cytosine”:
# What was measured:
# Assay in all cases: DAPPL (digital affinity profiling via proximity ligation, sequencing); 10 mM Tris-HCl pH 7.5, 50 mM NaCl, 1 mM DTT, 4% glycerol, room temperature, 30 min; GST-TFs on glutathione beads, 16-mer random dsDNA library, 0.1% formaldehyde crosslink after washing; high values mean tight binding
# FEV = biological target: T1, FEV (Homo sapiens, UniProt Q99581 1-238); conditions: protein: recombinant; tags: N-terminal GST; dsDNA, one strand shown
# T1 sequence: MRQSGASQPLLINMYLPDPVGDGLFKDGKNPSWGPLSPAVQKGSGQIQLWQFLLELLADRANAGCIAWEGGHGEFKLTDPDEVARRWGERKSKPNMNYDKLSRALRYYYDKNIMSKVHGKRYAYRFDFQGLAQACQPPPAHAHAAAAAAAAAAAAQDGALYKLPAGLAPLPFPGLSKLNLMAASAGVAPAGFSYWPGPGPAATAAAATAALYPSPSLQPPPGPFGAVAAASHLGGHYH
# In short: (§1)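 Human transcription factors were made in yeast as GST fusions, captured on glutathione beads and barcoded with DNA. With a tag-only sample included, the pool was incubated with 200 nmole of a random double-stranded 16-mer DNA library in Tris/NaCl/DTT/glycerol buffer at room temperature for 30 min, then crosslinked with 0.1% formaldehyde after washing, ligated by proximity, amplified and sequenced. For binding signal, each hexamer's read frequency for a factor is divided by its frequency for the tag-only sample.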
# ETV5 = ETV5 (Homo sapiens, UniProt P41161 1-510); conditions: protein: recombinant; tags: N-terminal GST; dsDNA, one strand shown
# In short: as §1
# HSF1 = HSF1 (Homo sapiens, UniProt Q00613 1-529); conditions: protein: recombinant; tags: N-terminal GST; chain copies: 3; dsDNA, one strand shown
# In short: as §1
# SPIC = biological target: T2, SPIC (Homo sapiens, UniProt Q8N5J4 1-248); conditions: protein: recombinant; tags: N-terminal GST; dsDNA, one strand shown
# T2 sequence: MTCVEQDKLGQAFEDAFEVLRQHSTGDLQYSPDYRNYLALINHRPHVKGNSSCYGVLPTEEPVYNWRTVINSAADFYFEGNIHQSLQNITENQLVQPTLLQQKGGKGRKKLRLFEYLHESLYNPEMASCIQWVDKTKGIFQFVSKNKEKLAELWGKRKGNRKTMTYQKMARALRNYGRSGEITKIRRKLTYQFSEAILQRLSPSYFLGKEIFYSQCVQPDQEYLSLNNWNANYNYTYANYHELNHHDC
# In short: as §1
# ELF4 = ELF4 (Homo sapiens, UniProt Q99607 1-663); conditions: protein: recombinant; tags: N-terminal GST; dsDNA, one strand shown
# In short: as §1
# ELK4 = biological target: T3, ELK4 (Homo sapiens, UniProt P28324-2 1-405); conditions: protein: recombinant; tags: N-terminal GST; dsDNA, one strand shown
# T3 sequence: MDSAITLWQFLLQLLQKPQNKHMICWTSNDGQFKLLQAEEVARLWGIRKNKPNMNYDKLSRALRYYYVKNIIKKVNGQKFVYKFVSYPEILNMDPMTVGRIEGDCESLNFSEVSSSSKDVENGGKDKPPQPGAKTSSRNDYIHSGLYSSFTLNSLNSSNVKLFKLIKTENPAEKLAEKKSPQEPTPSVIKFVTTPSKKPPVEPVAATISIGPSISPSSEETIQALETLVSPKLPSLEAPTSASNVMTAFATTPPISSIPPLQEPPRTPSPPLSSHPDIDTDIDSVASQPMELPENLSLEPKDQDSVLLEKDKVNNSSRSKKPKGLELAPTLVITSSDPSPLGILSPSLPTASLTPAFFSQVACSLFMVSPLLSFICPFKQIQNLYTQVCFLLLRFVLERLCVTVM
# In short: as §1
# ETV2 = biological target: T4, ETV2 (Homo sapiens, UniProt O00321 1-342); conditions: protein: recombinant; tags: N-terminal GST; dsDNA, one strand shown
# T4 sequence: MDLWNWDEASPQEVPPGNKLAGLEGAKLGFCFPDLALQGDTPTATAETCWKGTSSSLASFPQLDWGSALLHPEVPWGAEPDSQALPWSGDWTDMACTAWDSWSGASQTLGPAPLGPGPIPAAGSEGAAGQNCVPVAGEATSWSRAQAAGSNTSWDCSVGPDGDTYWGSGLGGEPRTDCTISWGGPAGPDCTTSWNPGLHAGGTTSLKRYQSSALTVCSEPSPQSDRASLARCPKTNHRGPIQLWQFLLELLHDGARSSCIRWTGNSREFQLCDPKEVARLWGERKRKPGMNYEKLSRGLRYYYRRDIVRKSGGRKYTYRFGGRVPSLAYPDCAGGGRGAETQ
# In short: as §1
# ELF3 = biological target: T5, ELF3 (Homo sapiens, UniProt P78545 1-371); conditions: protein: recombinant; tags: N-terminal GST; dsDNA, one strand shown
# T5 sequence: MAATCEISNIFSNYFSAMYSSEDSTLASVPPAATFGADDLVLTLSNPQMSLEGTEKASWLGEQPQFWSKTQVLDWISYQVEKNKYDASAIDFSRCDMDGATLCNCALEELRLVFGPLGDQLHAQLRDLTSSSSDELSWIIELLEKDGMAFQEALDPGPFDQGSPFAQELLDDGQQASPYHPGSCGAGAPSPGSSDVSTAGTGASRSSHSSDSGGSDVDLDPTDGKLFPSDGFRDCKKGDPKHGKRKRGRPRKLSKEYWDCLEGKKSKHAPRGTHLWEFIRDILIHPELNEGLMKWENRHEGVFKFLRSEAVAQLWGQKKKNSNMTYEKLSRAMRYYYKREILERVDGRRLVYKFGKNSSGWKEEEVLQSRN
# In short: as §1
# CRX = CRX (Homo sapiens, UniProt O43186 1-299); conditions: protein: recombinant; tags: N-terminal GST; dsDNA, one strand shown
# In short: as §1
# ETV1 = ETV1 (Homo sapiens, UniProt P50549 1-477); conditions: protein: recombinant; tags: N-terminal GST; dsDNA, one strand shown
# In short: as §1
# ERF = biological target: T6, ERF (Homo sapiens, UniProt P50548 1-548); conditions: protein: recombinant; tags: N-terminal GST; dsDNA, one strand shown
# T6 sequence: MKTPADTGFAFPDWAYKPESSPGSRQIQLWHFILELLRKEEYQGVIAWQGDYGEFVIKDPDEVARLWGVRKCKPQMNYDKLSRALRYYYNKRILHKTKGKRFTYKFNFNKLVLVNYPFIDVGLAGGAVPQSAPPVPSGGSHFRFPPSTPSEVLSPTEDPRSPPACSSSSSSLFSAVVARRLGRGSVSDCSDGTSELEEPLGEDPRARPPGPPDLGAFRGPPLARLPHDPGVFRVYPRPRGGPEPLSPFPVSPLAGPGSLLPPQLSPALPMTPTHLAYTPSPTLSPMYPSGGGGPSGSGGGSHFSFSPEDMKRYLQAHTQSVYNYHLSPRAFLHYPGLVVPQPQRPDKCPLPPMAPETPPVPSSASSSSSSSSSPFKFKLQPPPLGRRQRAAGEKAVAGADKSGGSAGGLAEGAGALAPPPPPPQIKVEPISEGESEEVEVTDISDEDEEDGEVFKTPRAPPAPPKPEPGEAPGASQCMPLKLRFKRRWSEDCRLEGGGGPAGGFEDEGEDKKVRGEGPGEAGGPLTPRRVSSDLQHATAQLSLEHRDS
# In short: as §1
# ETV3L = biological target: T7, ETV3L (Homo sapiens, UniProt Q6ZN32 1-361); conditions: protein: recombinant; tags: N-terminal GST; dsDNA, one strand shown
# T7 sequence: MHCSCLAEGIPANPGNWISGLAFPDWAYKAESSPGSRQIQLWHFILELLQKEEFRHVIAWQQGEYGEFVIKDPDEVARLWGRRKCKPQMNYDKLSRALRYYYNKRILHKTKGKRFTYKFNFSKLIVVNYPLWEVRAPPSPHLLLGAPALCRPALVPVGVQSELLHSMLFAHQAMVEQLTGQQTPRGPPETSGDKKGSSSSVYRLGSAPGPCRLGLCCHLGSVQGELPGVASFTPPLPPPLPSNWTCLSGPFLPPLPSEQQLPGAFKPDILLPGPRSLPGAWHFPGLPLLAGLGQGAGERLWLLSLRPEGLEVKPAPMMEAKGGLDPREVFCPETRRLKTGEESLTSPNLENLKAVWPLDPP
# In short: as §1
# ETS2 = biological target: T8, ETS2 (Homo sapiens, UniProt P15036 1-469); conditions: protein: recombinant; tags: N-terminal GST; dsDNA, one strand shown
# T8 sequence: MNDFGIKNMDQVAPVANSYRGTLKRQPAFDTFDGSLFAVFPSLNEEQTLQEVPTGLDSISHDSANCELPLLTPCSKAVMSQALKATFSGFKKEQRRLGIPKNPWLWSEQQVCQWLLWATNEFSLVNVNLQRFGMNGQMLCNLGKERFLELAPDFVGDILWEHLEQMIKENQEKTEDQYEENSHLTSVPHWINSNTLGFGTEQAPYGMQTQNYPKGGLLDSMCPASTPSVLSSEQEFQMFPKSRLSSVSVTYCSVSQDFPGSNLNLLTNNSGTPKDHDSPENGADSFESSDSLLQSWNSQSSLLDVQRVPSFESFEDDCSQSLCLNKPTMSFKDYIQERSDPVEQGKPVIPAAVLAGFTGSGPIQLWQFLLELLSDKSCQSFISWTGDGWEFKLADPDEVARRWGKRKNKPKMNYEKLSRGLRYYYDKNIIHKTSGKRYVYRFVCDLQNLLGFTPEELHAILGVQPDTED
# In short: as §1
# SPDEF = biological target: T9, SPDEF (Homo sapiens, UniProt O95238 1-335); conditions: protein: recombinant; tags: N-terminal GST; dsDNA, one strand shown
# T9 sequence: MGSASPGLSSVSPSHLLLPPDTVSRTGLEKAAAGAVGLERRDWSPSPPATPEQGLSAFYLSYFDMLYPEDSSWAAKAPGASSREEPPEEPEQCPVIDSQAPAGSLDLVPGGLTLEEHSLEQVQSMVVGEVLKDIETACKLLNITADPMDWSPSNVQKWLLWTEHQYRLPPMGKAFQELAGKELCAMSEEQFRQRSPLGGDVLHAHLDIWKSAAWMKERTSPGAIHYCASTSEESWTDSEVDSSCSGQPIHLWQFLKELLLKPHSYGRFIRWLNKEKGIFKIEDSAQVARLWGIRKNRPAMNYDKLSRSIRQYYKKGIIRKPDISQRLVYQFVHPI
# In short: as §1
# ETV7 = biological target: T10, ETV7 (Homo sapiens, UniProt Q9Y603 1-341); conditions: protein: recombinant; tags: N-terminal GST; dsDNA, one strand shown
# T10 sequence: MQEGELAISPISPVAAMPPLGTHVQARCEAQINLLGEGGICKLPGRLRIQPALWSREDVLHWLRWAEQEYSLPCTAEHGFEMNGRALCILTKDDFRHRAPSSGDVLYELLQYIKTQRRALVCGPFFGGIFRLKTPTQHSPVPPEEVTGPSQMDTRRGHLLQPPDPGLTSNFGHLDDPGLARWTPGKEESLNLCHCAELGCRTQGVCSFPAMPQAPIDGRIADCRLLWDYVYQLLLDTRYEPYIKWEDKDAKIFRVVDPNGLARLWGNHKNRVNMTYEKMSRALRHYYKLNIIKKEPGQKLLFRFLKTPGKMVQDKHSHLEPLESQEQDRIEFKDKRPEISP
# In short: as §1
# ELF5 = biological target: T11, ELF5 (Homo sapiens, UniProt Q9UKW6-2 1-255); conditions: protein: recombinant; tags: N-terminal GST; dsDNA, one strand shown
# T11 sequence: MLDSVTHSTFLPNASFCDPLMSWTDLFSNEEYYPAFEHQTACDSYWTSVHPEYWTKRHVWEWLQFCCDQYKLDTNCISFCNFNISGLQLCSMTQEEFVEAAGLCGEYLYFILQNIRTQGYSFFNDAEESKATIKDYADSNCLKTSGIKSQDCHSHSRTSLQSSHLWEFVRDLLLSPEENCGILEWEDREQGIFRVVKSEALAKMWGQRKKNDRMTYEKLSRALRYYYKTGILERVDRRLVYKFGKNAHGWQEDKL
# In short: as §1
# ETV3 = biological target: T12, ETV3 (Homo sapiens, UniProt P41162-2 1-143); conditions: protein: recombinant; tags: N-terminal GST; dsDNA, one strand shown
# T12 sequence: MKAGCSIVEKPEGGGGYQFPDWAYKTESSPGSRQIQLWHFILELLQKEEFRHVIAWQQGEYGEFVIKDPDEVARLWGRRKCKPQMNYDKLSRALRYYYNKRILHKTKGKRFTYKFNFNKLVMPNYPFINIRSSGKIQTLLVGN
# In short: as §1
# ETV6 = ETV6 (Homo sapiens, UniProt P41212 1-452); conditions: protein: recombinant; tags: N-terminal GST; dsDNA, one strand shown
# In short: as §1
# Sequence of CRX (O43186 whole entry): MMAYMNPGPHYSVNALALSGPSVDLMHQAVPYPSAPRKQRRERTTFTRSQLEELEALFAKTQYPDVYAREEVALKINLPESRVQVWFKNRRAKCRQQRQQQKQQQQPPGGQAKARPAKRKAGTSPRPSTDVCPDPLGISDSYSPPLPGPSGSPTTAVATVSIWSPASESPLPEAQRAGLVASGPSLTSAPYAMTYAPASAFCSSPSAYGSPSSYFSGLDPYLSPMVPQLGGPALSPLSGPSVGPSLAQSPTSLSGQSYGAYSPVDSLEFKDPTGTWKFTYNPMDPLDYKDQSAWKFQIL
# Sequence of ETV1 (P50549 whole entry): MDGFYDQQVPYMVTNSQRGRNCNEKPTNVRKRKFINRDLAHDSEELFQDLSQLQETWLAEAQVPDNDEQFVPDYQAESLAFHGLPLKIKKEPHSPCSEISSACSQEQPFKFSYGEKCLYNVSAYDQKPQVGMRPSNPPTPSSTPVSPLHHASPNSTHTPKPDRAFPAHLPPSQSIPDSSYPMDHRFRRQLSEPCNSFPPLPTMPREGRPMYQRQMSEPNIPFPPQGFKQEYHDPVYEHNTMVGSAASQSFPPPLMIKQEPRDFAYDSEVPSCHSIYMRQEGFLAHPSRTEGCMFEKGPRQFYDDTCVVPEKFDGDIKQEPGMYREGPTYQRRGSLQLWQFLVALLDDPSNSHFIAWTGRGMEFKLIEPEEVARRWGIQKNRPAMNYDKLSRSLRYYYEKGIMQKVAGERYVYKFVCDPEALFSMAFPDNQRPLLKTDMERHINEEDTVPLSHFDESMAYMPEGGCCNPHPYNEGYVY
# Sequence of HSF1 (Q00613 whole entry): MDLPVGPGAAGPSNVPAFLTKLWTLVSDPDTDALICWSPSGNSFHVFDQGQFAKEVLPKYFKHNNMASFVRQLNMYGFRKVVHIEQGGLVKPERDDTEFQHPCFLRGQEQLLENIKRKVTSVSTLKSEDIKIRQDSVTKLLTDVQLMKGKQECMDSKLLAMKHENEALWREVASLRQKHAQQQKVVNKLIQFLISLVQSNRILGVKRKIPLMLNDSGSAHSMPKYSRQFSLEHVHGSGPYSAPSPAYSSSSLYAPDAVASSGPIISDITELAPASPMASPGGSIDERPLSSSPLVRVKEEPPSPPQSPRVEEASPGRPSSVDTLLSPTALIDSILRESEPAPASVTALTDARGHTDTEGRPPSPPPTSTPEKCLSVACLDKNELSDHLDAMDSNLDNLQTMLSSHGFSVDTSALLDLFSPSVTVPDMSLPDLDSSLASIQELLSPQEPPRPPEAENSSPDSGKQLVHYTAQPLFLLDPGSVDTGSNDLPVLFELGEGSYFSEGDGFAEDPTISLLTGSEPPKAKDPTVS
# Sequence of ETV6 (P41212 whole entry): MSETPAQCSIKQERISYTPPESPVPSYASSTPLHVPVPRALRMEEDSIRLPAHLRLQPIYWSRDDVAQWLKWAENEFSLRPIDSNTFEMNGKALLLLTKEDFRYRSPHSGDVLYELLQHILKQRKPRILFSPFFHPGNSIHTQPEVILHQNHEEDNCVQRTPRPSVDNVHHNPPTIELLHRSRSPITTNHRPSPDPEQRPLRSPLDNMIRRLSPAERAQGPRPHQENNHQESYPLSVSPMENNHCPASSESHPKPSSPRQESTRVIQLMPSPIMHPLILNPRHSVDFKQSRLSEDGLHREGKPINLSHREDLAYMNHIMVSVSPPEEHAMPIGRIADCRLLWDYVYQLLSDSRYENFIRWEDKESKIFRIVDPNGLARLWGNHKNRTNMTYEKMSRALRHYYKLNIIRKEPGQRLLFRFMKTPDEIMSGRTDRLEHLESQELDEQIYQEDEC
# Sequence of ETV5 (P41161 whole entry): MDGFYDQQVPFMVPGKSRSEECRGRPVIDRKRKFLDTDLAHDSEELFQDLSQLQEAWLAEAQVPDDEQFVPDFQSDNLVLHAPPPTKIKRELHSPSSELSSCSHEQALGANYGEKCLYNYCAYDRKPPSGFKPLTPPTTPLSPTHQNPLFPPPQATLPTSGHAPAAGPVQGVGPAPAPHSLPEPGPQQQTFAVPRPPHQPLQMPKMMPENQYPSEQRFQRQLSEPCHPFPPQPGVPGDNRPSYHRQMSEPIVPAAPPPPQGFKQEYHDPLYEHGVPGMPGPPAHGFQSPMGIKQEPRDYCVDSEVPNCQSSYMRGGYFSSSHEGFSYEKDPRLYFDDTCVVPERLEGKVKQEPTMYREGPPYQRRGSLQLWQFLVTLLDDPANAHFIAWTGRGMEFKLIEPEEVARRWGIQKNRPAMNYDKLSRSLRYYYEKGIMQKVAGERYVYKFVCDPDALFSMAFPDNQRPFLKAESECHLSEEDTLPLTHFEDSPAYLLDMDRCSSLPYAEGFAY
# Sequence of ELF4 (Q99607 whole entry): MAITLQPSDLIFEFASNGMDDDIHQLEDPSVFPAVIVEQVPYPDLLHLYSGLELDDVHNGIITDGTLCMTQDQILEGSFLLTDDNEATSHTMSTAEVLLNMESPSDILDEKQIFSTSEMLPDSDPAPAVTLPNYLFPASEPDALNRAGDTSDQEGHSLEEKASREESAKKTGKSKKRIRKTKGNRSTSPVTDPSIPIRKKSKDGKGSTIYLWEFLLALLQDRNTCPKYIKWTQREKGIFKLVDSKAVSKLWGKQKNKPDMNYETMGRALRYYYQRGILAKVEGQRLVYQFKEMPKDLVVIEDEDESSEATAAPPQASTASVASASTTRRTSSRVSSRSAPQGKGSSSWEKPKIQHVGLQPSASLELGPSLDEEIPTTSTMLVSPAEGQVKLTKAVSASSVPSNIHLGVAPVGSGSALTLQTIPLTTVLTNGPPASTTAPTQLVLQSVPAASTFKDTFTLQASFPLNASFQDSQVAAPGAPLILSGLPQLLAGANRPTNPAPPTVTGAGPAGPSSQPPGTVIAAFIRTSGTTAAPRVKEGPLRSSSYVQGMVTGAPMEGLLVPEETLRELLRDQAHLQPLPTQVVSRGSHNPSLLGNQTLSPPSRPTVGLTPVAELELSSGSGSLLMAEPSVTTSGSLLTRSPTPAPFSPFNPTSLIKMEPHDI
sequence,measurement,setting,value
ATATCT,binding signal,FEV,"1.15 fold enrichment (6-mer frequency, TF over GST control)"
same,binding signal,ETV5,"1.1 fold enrichment (6-mer frequency, TF over GST control)"
same,binding signal,HSF1,"1.26 fold enrichment (6-mer frequency, TF over GST control)"
same,binding signal,SPIC,"1.1 fold enrichment (6-mer frequency, TF over GST control)"
same,binding signal,ELF4,"1.17 fold enrichment (6-mer frequency, TF over GST control)"
same,binding signal,ELK4,"1.2 fold enrichment (6-mer frequency, TF over GST control)"
same,binding signal,ETV2,"1.3 fold enrichment (6-mer frequency, TF over GST control)"
same,binding signal,ELF3,"1.21 fold enrichment (6-mer frequency, TF over GST control)"
same,binding signal,CRX,"1.39 fold enrichment (6-mer frequency, TF over GST control)"
same,binding signal,ETV1,"1.16 fold enrichment (6-mer frequency, TF over GST control)"
same,binding signal,ERF,"1.23 fold enrichment (6-mer frequency, TF over GST control)"
same,binding signal,ETV3L,"1.21 fold enrichment (6-mer frequency, TF over GST control)"
same,binding signal,ETS2,"1.17 fold enrichment (6-mer frequency, TF over GST control)"
same,binding signal,SPDEF,"1.22 fold enrichment (6-mer frequency, TF over GST control)"
same,binding signal,ETV7,"1.2 fold enrichment (6-mer frequency, TF over GST control)"
same,binding signal,ELF5,"1.18 fold enrichment (6-mer frequency, TF over GST control)"
same,binding signal,ETV3,"1.19 fold enrichment (6-mer frequency, TF over GST control)"
same,binding signal,ETV6,"1.14 fold enrichment (6-mer frequency, TF over GST control)"
